# A selection: hits, their analogues and other compounds. The true share with any hit is near 6.5%.
# Vaccinia Venus: qHTS for Stage-Specific Inhibitors of Vaccinia Orthopoxvirus: Venus Reporter Primary qHTS; Potency, µM (titrated, usually from 36.5 µM), most hits filed as inhibitors; hit rate 0.46% among 330,000; Vaccinia virus Venus reporter expression, fluorescence; AID 720580, 2013; calls by dose curve; tested in A549 cells; also: nearly all actives have a fitted effect of over 30% in size
# LASV entry inh: qHTS for Inhibitors of binding or entry into cells for Lassa Virus; Lassa virus pseudotype entry inhibition, cell reporter; Potency, µM (titrated, usually from 37.9 µM), most hits filed as inhibitors; hit rate 1.2% among 300,000; AID 540256, 2011; calls by dose curve; tested in HEK293 cells; also: nearly all actives have a fitted effect of over 50% in size
# Marburg entry inh: qHTS for inhibitors of binding or entry into cells for Marburg Virus | Marburg virus pseudotyped entry inhibition, cell reporter | Potency, µM (series often up to 37.8 µM), hits mostly inhibitors | hit rate 1.8% among 300,000 | AID 540276, 2011; calls by dose curve; tested in HEK293 cells
# Vaccinia mCherry: qHTS for Stage-Specific Inhibitors of Vaccinia Orthopoxvirus: mCherry Reporter Primary qHTS; Vaccinia virus mCherry reporter infection, fluorescence; Potency, µM (top dose mostly 36.5 µM), usual class: inhibitors; hit rate 0.63% among 310,000; AID 720579, 2013; calls by dose curve; tested in A549 cells; also: nearly all actives have a fitted effect of over 35% in size
# HCMV inh: qHTS Assay for inhibitors of the human cytomegalovirus (HCMV) | HFF cells, HCMV-luciferase reporter, 72 h; hits give low values | activity change, negative = inhibition, % at 57.5 µM | hit rate 4.5% among 410,000 | AID 1259415, 2018; in the data active = activity change below about -60%; inconclusive = no clear call, values can overlap the other calls; inactive = above about -39%
#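 HFF cells seeded 16 h at 37C, treated with compounds, infected with luciferase-reporter HCMV at MOI 1 PFU/cell; luciferase read at 72 h post infection, normalized to buffer-only and Salinomycin controls.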
# FMDV inh: High Throughput Screening for Foot and Mouth Disease Virus Antivirals; FMDV antiviral cell-based qHTS; Potency, µM (doses to about 57.9 µM), usual class: inhibitors; hit rate 1.2% among 410,000; calls by dose curve; tested in HEK293T cells; also: read-out not given here; nearly all actives have a fitted effect of over 45% in size
# Hits are given with their value; – = inactive; ? = inconclusive; · = no result given; [ ] = remark or other dose.
SMILES,Vaccinia Venus,LASV entry inh,Marburg entry inh,Vaccinia mCherry,HCMV inh,FMDV inh
Cc1ccc2c(c1)C1CN(C)CCC1N2C(=O)CCCN1C(=O)c2cccc3cccc(c23)C1=O (stereo unspecified),–,–,7.9µM,–,–,–
CCOC(=O)c1[nH]c2ccc(OC)cc2c1NC(=O)CCN1CCC[C@@H](C)C1,·,·,–,·,·,·
COc1ccc(C(=O)N2CCN(c3ccc(NC(=O)c4ccco4)cc3)CC2)cc1,–,–,–,–,-76,–
CCN(CC)CCCNC(=S)N1CCN(c2nc(-c3ccccc3)cs2)CC1,?,–,?,–,–,–
COc1ccc2oc(=O)c(-c3csc(-c4ccc(Br)cc4)n3)cc2c1,–,–,·,–,–,–
CCCCN1C(=O)c2[nH]nc(-c3ccccc3O)c2C1c1ccc(OCc2ccccc2)c(OC)c1 (stereo unspecified),–,?,?,–,?,–
COc1cc(NC(=O)c2ccc(C)cc2)ccc1NC(=O)c1cc2ccccc2o1,–,–,–,–,–,–
CCN(CC)C(=O)[C@H]1C[C@H](CC(=O)NCC23CC4CC(CC(C4)C2)C3)C(=O)N2CCc3c([nH]c4ccc(Cl)cc34)[C@]12C,10µM,·,·,?,–,–
Cc1c(C(=O)NNC(=O)c2ccccc2O)oc2ccc(Br)cc12,–,?,–,–,–,–
CN1C/C(=C/c2ccncc2)C(=O)/C(=C/c2ccncc2)C1,–,?,–,–,–,–
COc1ccccc1C(=O)Nc1nc(-c2ccc3c(c2)OCCO3)cs1,–,·,·,–,-63.4,–
COC(=O)c1[nH]c2ccc(Cl)cc2c1NC(=O)CN1CCc2cc(OC)c(OC)cc2C1,–,?,?,·,–,?
COC(=O)[C@H]1C[C@H](C(=O)O)[C@@H](C)C1(C)C,–,·,·,–,-94.5,–
Cc1ccc(NC(=O)COc2ccccc2C(=O)Nc2ccccc2)cc1,–,·,·,–,·,·
Nc1nc(NCc2ccc(F)cc2)c2[nH]cnc2n1,–,·,·,–,·,·
Cc1cccc(OC(C)C(=O)Nc2ncn[nH]2)c1 (stereo unspecified),–,–,·,–,–,–
Cc1ccc(C(=O)NCCSC(C)(C)C)cc1,–,10µM,8.9µM,·,–,–
COc1cc(OC)c(NC(=O)C2CCN(S(=O)(=O)c3ccc4c(c3)CC(C)N4C(C)=O)CC2)cc1Cl (stereo unspecified),·,·,·,·,–,?
CCN(C(=O)CSc1nc2ccccc2n1Cc1cc(C)ccc1C)c1ccccc1,–,–,·,–,–,–
COC(=O)[C@H]1[C@H](CO)[C@H]2Cn3c(cccc3=O)[C@H]2N1Cc1ccccc1Cl,·,·,·,·,–,·
N#Cc1ccccc1OCC(=O)Nc1nc(-c2ccccn2)cs1,?,·,·,?,–,–
O=C(/C=C\Nc1ccccn1)c1ccccc1,–,2.5µM,?,–,–,–
COc1ccc(C(=O)Oc2ccc(N(C)S(=O)(=O)c3ccccc3)cc2)cc1[N+](=O)[O-],–,–,–,–,-99,–
O=C(/C=C/c1ccc2c(c1)OCO2)c1ccc[nH]1,?,?,?,?,–,–
COc1ccc(-n2c(C)c(C(C)=O)c3cc(O)ccc32)cc1,·,·,–,·,-64.8,–
SMILES,Vaccinia Venus,LASV entry inh,Marburg entry inh,Vaccinia mCherry,HCMV inh,FMDV inh
Cc1ccc(C(=O)C2CCN(CC(=O)N3CCN(c4ccc(F)cc4)CC3)CC2)cc1,–,–,?,–,-70,–
CCCN(CCC)C(=O)c1ccc2c(=O)n(Cc3ccco3)c(=S)[nH]c2c1,·,–,–,·,-90.1,–
COc1ccc(N(Cc2cccs2)C(=O)COc2cc(C)c(Cl)c(C)c2)cc1,–,–,?,–,-99,?
COc1ccc(CC(=O)Nc2sc3c(c2C(=O)Nc2c(C)cccc2C)CCCCC3)cc1,?,–,–,?,-70,–
COc1ccc(CNC2C[C@H]3CCCC(=O)N4CC[C@@H](C2)[C@@H]34)cc1 (stereo partly specified),–,·,·,–,–,–
CC(=O)c1ccc(OCC(O)CN2CCN(CC(O)COc3ccc(C(C)=O)cc3)CC2)cc1 (stereo unspecified),–,–,?,·,–,–
O=C1C(=O)N(Cc2cccc([N+](=O)[O-])c2)c2ccccc21,–,?,11µM,–,–,–
CCO[C@@H]1OC(C(=O)NCc2ccccc2)=C[C@H](c2ccc3c(c2)OCO3)[C@H]1CCCO,–,·,·,–,–,–
CCCOc1cccc(C(=O)NC(=S)Nc2cccc(C(F)(F)F)c2)c1,–,?,–,–,?,·
Cc1cccc(NC(=O)N2CCN(Cc3ccc(Cl)cc3)CC2)c1,–,?,?,–,-62.9,–
COc1ccccc1C(=O)Nc1ccccc1OCc1cc(=O)n2cc(C)sc2n1,–,?,–,–,–,–
Cc1ccc(N(C(=O)c2nsc(Cl)c2Cl)C(C(=O)NC2CCCC2)c2ccc(O)cc2)cc1C (stereo unspecified),?,1.6µM,?,–,?,–
CN(CC1COc2ccccc2O1)C(=O)c1ccc(Cl)c(S(=O)(=O)N2CCCCCC2)c1 (stereo unspecified),·,·,·,·,?,–
Cc1ccc(-c2cc(C(=O)Nc3sc4c(c3C(=O)NCc3ccco3)CCC4)[nH]n2)c(O)c1,·,–,–,·,–,25.1µM
Cc1ccc(C)c(N2CCN(c3ncnc4c3nc3n4CCCCC3)CC2)c1,–,–,·,–,–,–
O=C1Nc2cc(C(=O)NCCN3CCCCCC3)ccc2S/C1=C/c1ccccc1F,12.6µM,·,·,?,–,–
Cc1cc2c(NCCc3ccccc3)ncnc2s1,–,?,7.1µM,–,-88,–
O=C1OC(Nc2ccc3c(c2)OCO3)c2ccccc21 (stereo unspecified),?,–,–,?,-97,?
Cc1cc(C)cc(NC(=O)CSc2nncn3c2cc2occc23)c1,–,–,·,–,?,–
COc1ccc2nc(NC(=O)c3nc(S(=O)(=O)Cc4ccccc4)ncc3Cl)sc2c1,–,?,?,–,-101,25µM
CSCc1ccc(C(=O)N2CCC(N3CCC(C(=O)NC(C)C)CC3)CC2)o1,–,–,–,–,-64.3,–
CCCCOC(=O)c1ccc(NC(=O)c2cc3c(=O)n4cccc(C)c4nc3n2C)cc1,–,–,·,–,–,–
O=c1c(O)cc(C2Oc3cc(O)cc(O)c3CC2O)cc2c(C3Oc4cc(O)cc(O)c4CC3O)cc(O)c(O)c12 (stereo unspecified),–,·,·,–,·,–
Fc1cccc(NC(=S)N2CCN(c3ccccn3)CC2)c1,–,13µM,–,–,–,–
Cc1ccc(S(=O)(=O)N2CCN(c3nc(-n4ccnc4)nc4ccccc34)CC2)cc1,–,·,·,–,·,·
C=CCCCN1C(=O)NC(c2ccccc2)C(C(=O)OC)=C1C (stereo unspecified),·,·,–,·,·,·
Cc1nnc(-n2cccc2)s1,·,·,·,·,–,·
Nc1nc(=O)n(C2CC(O)C(CO)O2)cc1F (stereo unspecified),?,?,?,?,-97,–
COc1ccc(Nc2ccncc2[N+](=O)[O-])cc1,–,·,–,–,-71,–
